For ten compounds, growth results are on record in PubChem BioAssay (NCI).

What all share (test): NCI-60 one-dose screen, 48 h (100 = growth as untreated, 0 = no growth, -100 = all killed)
In assay [1] the test system is HCT-15 colon. To be noted: 10 µM unless noted.
Assay [2] concerns HT29 colon. To be noted: 10 µM unless noted.
The test system of assay [3] is SNB-75 CNS. To be noted: 10 µM unless noted.
The test system of assay [4] is SNB-19 CNS. To be noted: 10 µM unless noted.
The subject of assay [5] is U251 CNS. To be noted: 10 µM unless noted.
The test system of assay [6] is PC-3 prostate. To be noted: 10 µM unless noted.
Assay [7] relates to SK-MEL-5 melanoma. To be noted: 10 µM unless noted.
The subject of assay [8] is UACC-62 melanoma.
Assay [9] deals with LOX IMVI melanoma. To be noted: 10 µM unless noted.
Assay [10] has as its system SK-MEL-28 melanoma. To be noted: 10 µM unless noted.

Where “and” joins values, the source holds several entries; their conditions need not be identical. Identical values can stand only once. The panel holds about 83,000 compounds, 20% with a hit somewhere; the sample as a whole holds those more often.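 A percent growth of 40 corresponds to 60% growth inhibition; 0 means no net growth; -100 means all cells died. Active threshold: below 10.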 A number with no mark means an inactive call. Calls of active or inactive are those of the source.

`CC1CC(O)CC(C)(C)C1.CC1CC(O)CC(C)(C)C1.CC1CC(O)CC(C)(C)C1.CC1CC(O)CC(C)(C)C1.[Ti]` (stereo unspecified): the growth in assay [1] was 110%; in assay [2], 97.2%; in [3], 113%; in assay [4], 93.4%; in assay [5], 99.2%; in [6] it was 90.4%. Further, the growth is 104% in [7], 76.2% in [8] (10 µM unless noted), 106% in assay [9] and 118% in assay [10].
Take `COc1cc2oc3cc(=O)cc4oc(-c5ccccc5)cc(c2c2c1CCC(c1ccccc1)O2)c43` (stereo unspecified): the growth in assay [1] is 62.8%; in [2] it was 71.9%; in [3], 68.2%; in [4], 98.9%; in assay [5], 87.3%; in [6], 58.9%. Further, the growth in assay [7] is 78%; in assay [8] (10 µM), 73.5%; in assay [8] (100 µM) it was 53% and 10.4%; in [9] it was 56.7%; in assay [10], 90.1%.
Regarding `N=C(N)N1CCc2ccccc2C1`, the growth in [1] is 109% and 103%; in assay [2], 102% and 105%; in assay [3], 98% and 109%; in assay [4] it was 99.9% and 103%; in assay [5], 89.2% and 98.4%; in [6] it was 89.3% and 128%. Moreover, the growth was 102% and 111% in assay [7]; 99.3% and 99% in [8] (10 µM unless noted); 84.3% and 113% in assay [9]; 109% in assay [10].
In the case of `CCOC(=O)C1=C(C)NC(C)=C(C(=O)OCC)C1`, the growth was 108% and 90.8% in assay [1]; 101% and 102% in [2]; 83.1% and 76.6% in [3]; 99.5% in assay [4]; 104% and 91.2% in assay [5]; 82.4% and 104% in assay [6]. The growth in assay [7] was 101% and 103%; in [8] (10 µM unless noted), 94.4% and 102%; in assay [9], 98.4% and 102%; in assay [10], 105% and 101%.
On to `COC(=O)c1nc(N)nc(C(=O)OC)c1C(=O)c1cccc2ccccc12`, for which the growth was 102% in assay [1]; 104% in assay [2]; 104% in [3]; 103% in assay [4]; 108% in [5]; 97% in assay [6]. For the same compound, the growth is 98.9% in assay [7], 97.2% in [8] (10 µM unless noted), 95.3% in assay [9] and 106% in assay [10].
For `Cc1c(O)nc(N)[nH]c1=O`, the growth in assay [1] is 106%; in assay [2], 106%; in [3], 102%; in assay [4], 108%; in assay [5], 100%; in assay [6], 101%. Also, the growth in [7] was 113%; in [8] (10 µM unless noted), 100%; in [9], 99.4%; in assay [10], 110%.
For `CCc1ccccc1-n1[nH]c(C)c(C=N)c1=O`, the growth in [1] is 98.3%; in assay [2], 114%; in [3] it was 101%; in assay [4], 104%; in assay [5], 109%; in assay [6], 94.7%. Further, the growth in [7] is 104%; in assay [8] (10 µM unless noted), 101%; in [9] it was 99.1%; in assay [10], 110%.
On to `COC(=O)CCOc1ccccc1`, for which the growth was 101% in [1]; 97.9% in assay [2]; 61.1% in assay [3]; 99.5% in assay [4]; 96% in [5]; 85.3% in assay [6]. For the same compound, the growth is 95.5% in [7], 99% in assay [8] (10 µM unless noted), 91.3% in assay [9] and 123% in assay [10].
In the case of `O=C1C2=C(Nc3cc(Cl)ccc3N2)OC1c1c[nH]c2ccc(COc3ccccc3)cc12` (stereo unspecified), the growth was 82% in assay [1]; 86.4% in [2]; -2.61% (active) in assay [3]; 30.4% in assay [4]; 52.2% in [5]; 45.7% in assay [6]. The growth in assay [7] was 81%; in assay [8] (10 µM unless noted) it was 68.7%; in [9] it was 70.2%; in assay [10], 94%.
For the compound `NC1=NC(c2ccccc2)N=C(Nc2ccccc2)N1` (stereo unspecified), the growth was 102% and 98.9% in [1]; 62.4% and 60.7% in assay [2]; 53.1% and 12.8% in [3]; 67% and 76% in assay [4]; 42.8% and 44.5% in [5]; 65.1% and 70.9% in assay [6]. Besides, the growth in [7] was 69.6% and 35.6%; in assay [8] (10 µM unless noted), 89%; in assay [9], 85.8% and 83%; in [10], 87.8% and 102%.
